The record followed here is PubChem BioAssay AID1508607 (The Scripps Research Institute Molecular Screening Center, 2020).

Molecules are shown by their SMILES. The whole screen tested about 2,300 compounds, of which about 20 (0.9%) were called active. Shown is part of a subset that was picked to be rich in actives. A number with no mark means an inactive call.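 Rule for the calls: active = mean percent activation across replicates above the counterscreen hit cutoff of 9.17%; inactive = the rest.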

This test deals with Glucose-dependent insulinotropic receptor (Homo sapiens) (UniProt Q8TDV5). As to the kind of experiment: off-target GPR119 activation – cell-based, PathHunter beta-arrestin, luminescence, set 2, counter-screen for GPR151 activator project, confirmation (AID 1508607).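 Note: 0% = median of sample wells and 100% = wells given EA reagent.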 As to conditions: GPR119 PathHunter beta-arrestin cells, 90 min, at 11.2 µM, hits give high values.
Chain of Glucose-dependent insulinotropic receptor (Homo sapiens) (Q8TDV5 whole entry, looked up): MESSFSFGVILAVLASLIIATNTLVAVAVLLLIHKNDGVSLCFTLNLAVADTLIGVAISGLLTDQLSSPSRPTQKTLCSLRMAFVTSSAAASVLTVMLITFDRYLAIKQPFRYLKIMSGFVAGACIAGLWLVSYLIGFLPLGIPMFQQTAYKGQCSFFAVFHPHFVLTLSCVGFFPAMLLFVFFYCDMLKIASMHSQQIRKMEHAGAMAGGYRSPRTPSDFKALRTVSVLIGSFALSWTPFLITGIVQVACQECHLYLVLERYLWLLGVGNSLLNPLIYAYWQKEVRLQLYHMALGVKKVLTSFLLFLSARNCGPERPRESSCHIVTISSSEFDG
Consider `O=C(Cn1c(=O)oc2ccccc21)Nc1cccc(C(F)(F)F)c1`, for which the activation was 3.85%.
As for `O=C(Nc1cc(C(F)(F)F)ccc1Cl)c1ccc(C(=O)C(=O)c2ccccc2)cc1`, the figure is 6.45%; as for `Cn1ccnc1C(=O)C1CCCN(C(=O)CCc2nnc(-c3ccccc3)o2)C1` (stereo not given), 2.54%; as for `CCOc1ccccc1NC(=S)N(CCOC)C(C)c1ccccn1` (stereo not given), -1.68%.
The value for `CCC(C)NC(=O)c1ccc(-n2c(=S)[nH]c3ccccc3c2=O)cc1` (stereo not given) was 0%.
The value for `CC1=NNC(=O)C1CCC(=O)N/N=C(\C)c1ccc(C)cc1` (stereo not given) was -4.69%; that for `COc1ccc(O)c(C2=Nc3ccccc3N=C(c3ccc([N+](=O)[O-])cc3)C2)c1` was -1.11%.
Regarding `COCCCNC(=O)/C(=C\c1ccco1)NC(=O)c1ccc(C)cc1`, the activation was -2.09%.
The value for `Cc1ccc(Nc2nc(Cl)nc(N3CCOCC3)n2)cc1Cl` was -1.69%; that for `CC(C)c1ccc(N=c2c([N+](=O)[O-])nn(-c3ccccc3)n2O)cc1` was 5.25%.
The value for `COc1ccc(N(C(=O)C(C)Oc2ccccc2)C2C=CS(=O)(=O)C2)c(OC)c1` (stereo not given) was -0.94%; that for `CSc1ccccc1N1C(=O)CC(Sc2ccccc2C(=O)O)C1=O` (stereo not given) was 2.04%; that for `CN1CCN(c2cc(-c3cn[nH]c3)ccc2NC(=O)Cc2cccc(Cl)c2)CC1` was 11.6% (active).
The value for `CCC(=O)N1CCc2cc(S(=O)(=O)NCCN(CC)c3ccccc3)ccc21` was -1.16%; that for `CC(C)c1ccccc1OCC(=O)Nc1ccccc1Cl` was -0.8%; that for `O=C(NCCCN1CCOCC1)/C(=C/c1ccc(-c2cccc(C(F)(F)F)c2)o1)NC(=O)c1ccc(Cl)cc1` was 9.32% (active).
Turning to `CCC(=O)N1CCN(c2ccc(NC(=O)C(C)(C)C)cc2)CC1`, the activation was 0.46%.
The value for `COc1ccc2nc(N3CCCC(C(=O)NCCCOC(C)C)C3)sc2c1` (stereo not given) was 0.71%; that for `O=C(O)c1cc([N+](=O)[O-])ccc1C(=O)Nc1cccc2ccccc12` was -0.79%; that for `Cc1ccccc1-n1cc(-c2ccccc2)[nH]c1=S` was -4.28%.
The value for `COc1ccc(C(=O)Nn2c(-c3ccc(F)cc3)nc3ccccc3c2=O)cc1Br` was -2.33%; that for `COc1ccc(-n2ncc3c(Nc4cccc(F)c4)ncnc32)cc1` was 2.73%; that for `C/C(=N/NC(=O)CNC(=O)c1ccccc1F)c1cccc([N+](=O)[O-])c1` was -2.45%.
As for `CCCCNC(=O)c1ccc(C)c(N2CCCC2=O)c1`, the figure is 0.14%.
With `COc1ccc(-n2ncc3c(Nc4ccc(C(C)C)cc4)ncnc32)cc1`, the activation is 9.19% (active).
As for `CCOC(=O)c1c(NC(=O)CSc2c[nH]c3ccccc23)sc2c1CCCCC2`, the figure is 4.28%; as for `CC(=O)c1c(C)oc2c1c1c(c3ccccc32)OCN(C2CCCC2)C1`, 2.76%; as for `Cc1cc(Nc2ccc3c(c2)OCO3)nc(Nc2ccc(N3CCOCC3)cc2)n1`, 1.65%.
Take `COc1ccc(N2CCN(c3ncnc4sc(C(=O)N5CCC(C(N)=O)(N6CCCCC6)CC5)c(C)c34)CC2)cc1`: the activation was 0.57%.
Turning to `O=C1[C@H]2[C@H]3[C@H](O)[C@H](O)C/C(=N\OCc4ccccc4)[C@H]3CC[C@H]2C(=O)N1C1CCCCC1`, the activation was -1.69%.
For `O=C(C1CCCN1S(=O)(=O)c1ccc(Cl)cc1)N1CCOCC1` (stereo not given), the activation was 2.3%.
For the molecule `CCOC(=O)N1CCN(C(=O)c2ccc3c(c2)NC(=O)C(CSCc2cc(C)ccc2C)N3)CC1` (stereo not given), the activation was 2.54%.
As for `COc1cc(NC(=O)c2onc(C)c2Cl)cc(OC)c1OC`, the figure is -1.44%.
On to `O=C(CNc1ccccc1)N/N=C/c1cc([N+](=O)[O-])ccc1O`, for which the activation is -3.89%.
As for `COc1ccc(CCn2c(-c3ccc(Cl)cc3)csc2=Nc2ccc(F)cc2)cc1OC`, the figure is 0.18%.
